Gal4-VP16 FLuc: counter-screen for ROR gamma inhibitors: Gal4-VP16 reporter. actives 3.5% (n = 310,000). Drosophila S2 Gal4-VP16 UAS-luciferase, luminescence, 20 h. AID 2546. Potency, µM (doses to about 53.6 µM), inactives show at the top dose activity, negative = inhibition, usual class: inhibitors;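 also: Gal4-VP16 expression switched on by copper sulfate through the metallothionein promoter; potency is read from the fitted curve at half-maximal effect; % is scaled to controls: 0 for no effect and ±100 for the full control effect; nearly all actives have a fitted effect of over 50% in size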
IL-1B inflam inh: inflammasome signaling inhibition, IL-1 beta readout; THP-1 LPS/ATP IL-1B secretion, AlphaLISA, 16 h; stronger effect = lower value; activity change, % at 57.5 µM; actives 4.7% (n = 360,000); AID 743279; in the data active = activity change below about -50%; inconclusive = mostly about -30% to -49%; also: % is scaled to controls: 0 for no effect and ±100 for the full control effect
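Secreted IL-1B measured by AlphaLISA bead assay after 16 h compound exposure of THP-1 cells; compounds (final up to 57.5 uM) added 1 h before LPS (250 ng/mL) and ATP (1.25 mM) stimulation; lower signal means less secretion.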
SW480 rerep: induces DNA re-replication in SW480 colon adenocarcinoma cells. SW480 DNA re-replication, Hoechst DNA content imaging, 48 h. Potency, µM (top dose mostly 46.1 µM), for the others: at the highest dose re-replication activation, usual class: activators. actives 1.8% (n = 340,000); also: potency is read from the fitted curve at half-maximal effect; % of control where 0% means no effect; nearly all actives have a fitted effect of over 55% in size
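Image-based read-out: total Hoechst fluorescence of nuclei (405 nm excitation, 500-530 nm emission), with hits raising the fraction of high-intensity nuclei. SW480 colon cells incubated 48 hr with compounds at 37 C.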
MCF10A rerep: inducers of DNA re-replication in MCF 10A breast cells | MCF 10A DNA re-replication, Hoechst nuclear intensity, 48 h | Potency, µM (series often up to 46.1 µM), for the others: at the top dose activity, positive = re-replication, most hits filed as activators | actives 2.9% (n = 350,000) | AID 624296; also: potency is read from the fitted curve at half-maximal effect; % of control where 0% means no effect; nearly all actives have a fitted effect of over 50% in size
RORg inh: ROR gamma (mouse) transcription inhibition | AID 2551 | actives 5.4% (n = 310,000) | Drosophila S2 Gal4-RORgamma UAS-luciferase reporter, 20 h | Potency, µM (titrated, usually from 53.6 µM), for the others: at the top dose activity change, negative = inhibition, most hits filed as inhibitors; also: potency is read from the fitted curve at half-maximal effect; % is scaled to controls: 0 for no effect and ±100 for the full control effect; nearly all actives have a fitted effect of over 60% in size
Target sequence (P51450 whole entry, looked up, the tested form may be a part): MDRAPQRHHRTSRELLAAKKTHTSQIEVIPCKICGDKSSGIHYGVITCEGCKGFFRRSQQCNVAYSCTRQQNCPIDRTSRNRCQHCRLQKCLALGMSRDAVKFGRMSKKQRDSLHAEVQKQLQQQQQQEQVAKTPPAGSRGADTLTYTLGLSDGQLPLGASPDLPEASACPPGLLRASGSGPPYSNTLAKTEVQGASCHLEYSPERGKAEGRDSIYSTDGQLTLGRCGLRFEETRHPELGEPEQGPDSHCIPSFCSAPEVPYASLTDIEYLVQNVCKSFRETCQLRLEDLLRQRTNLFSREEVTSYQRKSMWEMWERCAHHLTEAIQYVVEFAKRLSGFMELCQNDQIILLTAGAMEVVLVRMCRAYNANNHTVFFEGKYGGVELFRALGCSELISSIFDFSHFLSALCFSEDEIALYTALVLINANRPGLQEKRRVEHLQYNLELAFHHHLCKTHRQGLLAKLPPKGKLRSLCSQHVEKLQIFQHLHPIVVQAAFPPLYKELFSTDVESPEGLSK
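Read-out: Photinus luciferase luminescence; inhibitors lower reporter signal. Insect Schneider cells with Gal4-ROR gamma fusion under metallothionein promoter, UAS reporter; 700 uM final copper sulfate induction, 20 hr, ambient temperature.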
* hit, by the source's call; ? = inconclusive; · = no result shown; [ ] = another dose, or the depositor's remark. An excerpt weighted towards active compounds, which were near 11% of everything screened. Unless noted, calls follow the shape of the dose curve; as a rule, active = well fitted curve in the direction sought with a large enough effect; inconclusive = small, poorly fitted or top-dose-only effect, or another doubt; inactive = no such curve, though single readings can be large; an effect the other way counts as inactive or inconclusive.

SMILES	Gal4-VP16 FLuc	IL-1B inflam inh	SW480 rerep	MCF10A rerep	RORg inh
Cc1c(C(=O)Nc2ccc(S(=O)(=O)N(C)C3CCN(C)CC3)cc2)oc2ccccc12	·	-52*	?	?	·
O=C(N/N=C/c1ccccc1O)c1cc(=O)[nH]c2ccccc12	?	·	?	?	7.9µM*
CCCCCNC(=O)C(c1ccccc1)n1c(=O)c(-c2cc3ccccc3[nH]2)nc2ccccc21 (configuration not stated)	·	40	·	·	·
O=C(NCc1ccco1)c1ccccc1Br	-2%	-6	-8%	-1%	16%
CCc1cc(-c2n[nH]c(=S)n2-c2ccccc2C)cs1	5.6µM*	34	?	-3%	4µM*
COc1cc(CNc2ncnc3c2ncn3[C@H]2CN(CCN3CCOCC3)C[C@@H](CO)O2)cc(OC)c1OC	·	21	·	·	·
CN(C)c1ccc(CNC(=O)CCc2ccc(S(=O)(=O)N3CCCCCC3)cc2)cc1	·	-64*	-53%	?	·
COc1cc(CNC(=O)c2cc(-c3cc(Cl)ccc3OC)n[nH]2)cc(OC)c1	·	-9	·	·	·
COc1ccc(Nc2cnn(-c3nc4ccccc4s3)c(=O)c2Cl)cc1	?	-81*	10%	?	9%[10 µM]
COc1ccc(NC(=S)NC(NC(C)=O)C(Cl)(Cl)Cl)c([N+](=O)[O-])c1 (configuration not stated)	-2%	-54*	-1%	12%	?
S=c1[nH]nc(-c2ccc(Cl)cc2)n1/N=C/C=C/c1ccco1	-8%	12	-2%	-1%	?
CCOC(=O)N1CCC(=NNC(=O)c2cc3ccccc3cc2O)CC1	?	17	0%	4%	13µM*
CC(=O)c1c(C)[nH]c(C(=O)OCC(=O)NCc2ccccc2)c1C	·	54	·	·	·
Cc1noc(C)c1COc1ccccc1C(=O)N(C)Cc1ccco1	·	0	0%	-8%	·
COc1cc(Cl)ccc1OCc1cc(C(=O)N(C)Cc2cccc3cnccc23)no1	-15%	-64*	-2%	?	40%
NC(=O)CN1CCN(c2cccc(Cl)c2)CC1	11%	-8	-6%	-10%	0%
COc1ccccc1Cn1c(=O)c2ccccc2n2c(Sc3ncnc4sccc34)nnc12	?	-85*	21µM*	18µM*	11µM*
Cc1cccc(C)c1NC(=O)CNC(=O)c1cccc(S(=O)(=O)NCc2cccs2)c1	·	8	-5%	-11%	·
CCOc1cccc(CN2CCCC(CCC(=O)NCc3ccccc3F)C2)c1O (configuration not stated)	0%	0	16µM*	-25%	-21%
Cc1cccc(NC(=S)NCc2ccccn2)c1	?	-4	-13%	-2%	5µM*
CCOC(=O)c1c(CC(C)C)csc1/N=C/C1C(=O)CCCC1=O	21%	0	16µM*	?	19%
Oc1ccccc1N1CCN(c2ncnc3scc(-c4ccc(F)cc4)c23)CC1	-19%	?	?	?	-26%
COc1cc(OC)cc(C2=NC3(CCC(C)CC3)NC2=S)c1 (configuration not stated)	2%	-20	-4%	?	1.4µM*
C=CCNCCCCOc1ccc(Br)cc1C	-1%	-27	?	26µM*	-16%
CCOC(=O)[C@H]1[C@H]2COc3ccc(Br)cc3[C@@H]2N2C(=O)CN(Cc3ccc(OC)cc3)C(=O)[C@@]12C	·	20	1%	2%	·
SMILES	Gal4-VP16 FLuc	IL-1B inflam inh	SW480 rerep	MCF10A rerep	RORg inh
Cc1ccc(CCNC(=O)c2cc(S(=O)(=O)N3CCCC3)cn2C)cc1	2%	-7	-3%	-3%	38%
Cc1occc(=O)c1OC(=O)Nc1ccc(Cl)c(Cl)c1	?	-78*	-10%	18µM*	?
O=C(c1coc(=O)c(Br)c1)N1CCCc2ccccc21	?	22	1%	15µM*	1%[10 µM]
CCOc1cc(/C=C2\SC(=Nc3ccc(CC)cc3)NC2=O)ccc1OCC(=O)O	-4%	18	?	18µM*	17%
CC(=O)Nc1ccc(NC(=O)Cc2ccc(-c3ccccc3)cc2)cc1	-4%	-8	-2%	8%	17%
CCOC(=O)c1c(C)nc2c(c1-c1ccccc1)C(=O)c1ccccc1-2	-1%	-54*	-1%	?	10%
COc1cc(OC)cc(C(=O)NCCNc2nc3cc(C)cc(C)c3cc2C#N)c1	2%	-6	?	16µM*	43%[1.91 µM]
COc1ccc2cc(Br)ccc2c1CC(=O)NC1CC(C)(C)NC(C)(C)C1	-2%	-66*	?	10%	4%
OCC1OC(C#Cc2ccccc2)C=CC1OCc1ccccc1 (configuration not stated)	-3%[10 µM]	·	·	·	32%[10 µM]
CNc1cnc(-c2ccc(O)c(OC)c2)cn1	·	-61*	·	·	·
COc1ccc(CN2CCC(Cc3ccccc3)CC2)c(C)c1C	-8%	-78*	20%	10%	-39%
COc1cc(NS(=O)(=O)c2ccc(NC(=S)NC(=O)c3sc4cc(F)ccc4c3Cl)cc2)nc(OC)n1	12%	-50*	-1%	?	-39%
CC(C)(C)c1ccc(C(=O)N2CCC2(C)C(=O)Nc2cccc3ncccc23)cc1 (configuration not stated)	·	20	·	·	·
O=C(Cc1cccs1)NCc1ccc(Cl)cc1Cl	-8%	-7	3%	0%	32%
O=C(N/N=C/c1cc(Br)cs1)c1ccc2c(c1)OCCO2	?	·	?	?	11µM*
COc1cc([N+](=O)[O-])cc(/C=C2/SC(=S)N(Cc3ccccc3)C2=O)c1O	5µM*	3	-2%	?	?
C[C@H](CO)N1C[C@H](C)[C@@H](CN(C)Cc2ccc(C(=O)O)cc2)Oc2c(NS(=O)(=O)c3ccc(F)cc3)cccc2C1=O	·	-6	-33%[9.22 µM]	-2%	·
CCCCc1ccc(NC(=S)N2CCN(c3ncccn3)CC2)cc1	?	34	1%	-6%	4.5µM*
O=C1CSC(=S)N1Cc1cccnc1	?	-84*	25%	3.3µM*	?
O=C(NN=C1CCN(Cc2ccccc2)CC1)c1cc2ccccc2cc1O	1%	0	·	0%	4%
CCN(CC(=O)Nc1ccccc1C(F)(F)F)C(=O)c1cc2c(s1)CCCCC2	·	-53*	-5%	?	·
O=C1CC(Sc2cccs2)C(=O)N1c1ccccc1 (configuration not stated)	7.9µM*	-27	1%	10%	4.5µM*
O=C(c1ccc([N+](=O)[O-])o1)N1CCc2ccccc2C1	7%	-28	?	2%	-30%

Screening data (PubChem)
